Screens from PubChem BioAssay.
Pf growth 96h = Primary qHTS for delayed death inhibitors of the malarial parasite plastid, 96 hour incubation; AID 504834, 2011; P. falciparum luciferase reporter growth, 96 h; Potency, µM (top dose mostly 28.7 µM), for inactives: top-dose activity change, negative = inhibition, hits mostly inhibitors; 6.9% of 320,000 active; note: potency is the fitted concentration of half-maximal effect
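Compounds incubated with erythrocytes infected by luciferase-expressing P. falciparum (2% hematocrit, 0.05% parasitemia final) for 96 hours, 37 C in 5% CO2. Growth inhibition scored as decreased luciferase luminescence.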
HCMV antiviral = qHTS Assay for inhibitors of the human cytomegalovirus (HCMV) | 4.5% of 410,000 active | HFF cells, HCMV-luciferase reporter, 72 h; stronger effect = lower value | activity change, negative = inhibition, % at 57.5 µM; in the data active = activity change below about -60%; inconclusive = no clear call, values can overlap the other calls; inactive = above about -39%
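After 16 h attachment at 37C, HFF cells received test compound and HCMV-luciferase (1 PFU/cell); reporter luminescence read 72 h later, data normalized against buffer-only and known inhibitor Salinomycin.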
Pf growth 48h = Primary qHTS for delayed death inhibitors of the malarial parasite plastid, 48 hour incubation. Potency, µM (highest dose often 28.7 µM), inactives show top-dose activity change, negative = inhibition, most hits filed as inhibitors. P. falciparum luciferase growth in erythrocytes, 48 h. 5.9% of 310,000 active; note: potency is the fitted concentration of half-maximal effect
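A one-generation exposure of luciferase-tagged malaria parasites in RPMI 1640/Albumax erythrocyte culture, 37 C and 5% CO2. Inhibition is inferred from decreased luminescence after adding detection reagent.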
HCV inh = qHTS Assay for Inhibitors of Hepatitis C Virus (HCV) | Potency, µM (series often up to 41.8 µM), for the others: at the highest dose activity change, negative = inhibition, actives largely listed as inhibitors | 3.4% of 340,000 active | Huh7.5.1 HCVcc-Cre infection, luciferase reporter, 44 h; note: potency is the fitted concentration of half-maximal effect
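Whole-lifecycle infectious HCVcc-Cre system; cells 1,000/well, compound then virus (~0.5 moi) added 4 h after plating, 44 h culture. Luciferase read 15 sec following 15 min substrate incubation, room temp.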
An asterisk follows results filed as active; [ ] = dose if it differs, or a comment. In the library only some 13% were active in any assay of this set; here they are far more common. Unless noted, calls come from the whole dose curve; as a rule, active = well fitted inhibition curve with a large enough effect; inconclusive = small, poorly fitted or top-dose-only effect, or another doubt; inactive = no such curve, though single readings can be large or run the other way. % is set by controls: 0 for no effect and ±100 for the full control effect.

Results for CCCNS(=O)(=O)c1cccc(C(=O)OCc2cc(=O)oc3cc(OC)ccc23)c1 ?
Pf growth 96h: inconclusive; HCMV antiviral: -9; Pf growth 48h: inconclusive; HCV inh: -27%

What do the screens show for `Cc1ccc(O)c(NC(=O)c2nc3nc(C)cc(C(F)F)n3n2)c1`?
HCMV antiviral: -31

What do the screens show for `Cc1cc(C)cc(NC(=O)CSc2nc3c(c(=O)n2C)SC(C)C3)c1` (configuration not stated)?
Pf growth 96h: -19%; HCMV antiviral: inconclusive; Pf growth 48h: inconclusive; HCV inh: inconclusive

Results for COc1ccc(C(=O)NNC(=O)c2ccccn2)cc1 ?
Pf growth 96h: 113%; HCMV antiviral: -84*; Pf growth 48h: -69%; HCV inh: 0%

Results for CCc1ccc2oc(C(=O)N(Cc3cccc(Cl)c3)Cc3ccco3)c(C)c2c1 ?
HCMV antiviral: 3

Results for O=C(C1CCCN(Cc2ccc(Br)cc2)C1)N1CCCCC1 (configuration not stated) ?
Pf growth 96h: 29%; HCMV antiviral: inconclusive; Pf growth 48h: -9%[0.00184 µM]; HCV inh: 11µM*

What do the screens show for `C=CCSc1ncccc1C(=O)NCc1ccccc1`?
Pf growth 96h: 12µM*; HCMV antiviral: 68; Pf growth 48h: 18%

What do the screens show for `O=C(NCc1ccco1)c1ccc2c(c1)N(Cc1ccccc1F)C(=O)c1ccccc1S2=O` (configuration not stated)?
HCMV antiviral: -13

What do the screens show for `Fc1ccc(NC(=S)NCc2ccccc2)cc1`?
Pf growth 96h: 15µM*; HCMV antiviral: -19; Pf growth 48h: 14%; HCV inh: -2%

How did Cc1cc(C)cc(NC(=O)N2CCC(C(=O)c3ccc(F)cc3)CC2)c1 do in these assays?
Pf growth 96h: 32%; HCMV antiviral: -39; Pf growth 48h: inconclusive; HCV inh: inconclusive

Results for Cc1nc2nc(NCc3ccc(Cl)cc3)[nH]n2c(=O)c1Cc1ccccc1 ?
HCMV antiviral: -8

How did Cc1ccc(CN(C)C(=O)CN2C(=O)NC3(CCCc4ccccc43)C2=O)c(C)c1 (configuration not stated) do in these assays?
Pf growth 96h: -33%; HCMV antiviral: 45; Pf growth 48h: inconclusive; HCV inh: 10µM*

What do the screens show for `Oc1c(C(c2ccccc2Cl)N2CCCC2)sc2nc(-c3ccco3)nn12` (configuration not stated)?
HCMV antiviral: 15

How did CC(C)(C)C(=O)Nc1ccccc1C(=O)OCc1cc(=O)n2ccsc2n1 do in these assays?
HCMV antiviral: 28

What do the screens show for `Cc1ccccc1OCCCn1c(CCNC(=O)C2CCCCC2)nc2ccccc21`?
HCMV antiviral: -14

What do the screens show for `CCN(CC)S(=O)(=O)c1ccc(/C=C/C(=O)Nc2ccc(F)cc2F)cc1`?
Pf growth 96h: 6.6µM*; HCMV antiviral: -69*; Pf growth 48h: inconclusive; HCV inh: inconclusive

Results for CCOCCCNC(=O)N1CCN(S(=O)(=O)c2ccc3c(ccn3C)c2)CC1 ?
HCMV antiviral: 12

How did CC(=O)N(C1=C(N2CCOCC2)C(=O)c2ccccc2C1=O)c1ccc(C(=O)O)cc1 do in these assays?
Pf growth 96h: 0.41µM*; HCMV antiviral: -34; Pf growth 48h: 1µM*; HCV inh: 13%

How did Cc1ccc(-c2c(C#N)c(N)n3c(nc4ccccc43)c2C#N)cc1 do in these assays?
Pf growth 96h: 0%; HCMV antiviral: -72*; Pf growth 48h: inconclusive; HCV inh: inconclusive

What do the screens show for `CN1CCN(c2ccc(-c3nc(-c4ccccc4)no3)cc2[N+](=O)[O-])CC1`?
HCMV antiviral: -99*
